This is an account of results in PubChem BioAssay (EPA / NIEHS).

One may read the AC50 as the concentration giving half of the maximal activity seen.

The nature of experiment [1]: ATG_NFI_CIS: Attagene CIS-FACTORIAL HepG2 Assay for human Nuclear Factor I (NFI) (AID 2282989). The conditions noted are these: HepG2 cis-regulatory reporter, NFI response element transcription; actives raise or lower the signal. An outline of the steps: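 Read-out: reporter mRNA via RT-PCR plus capillary electrophoresis with fluorescence detection. Transiently transfected HepG2 (endogenous TF activity on cis promoters), 24 h compound exposure; gain or loss of signal fitted against DMSO.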

Experiment [2] has as its target Myc proto-oncogene protein (Homo sapiens) (UniProt P01106). The experiment can be described thus: ATG_Myc_CIS: Attagene CIS-FACTORIAL HepG2 Assay for human Myelocytomatosis (Myc) Proto-Oncogene Transcription Factor (AID 2282990). Conditions: HepG2, Attagene cis-reporter transcription factor activity; actives raise or lower the signal. In short, it runs like this: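 Read-out: fluorescent reporter mRNA fragments resolved by capillary electrophoresis after RT-PCR. Human HepG2 liver cells carried transfected cis-element reporter units and were dosed for 24 h. Gain or loss of signal fitted relative to DMSO baseline.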

Experiment [3] can be described thus: ATG_NF_kB_CIS: Attagene CIS-FACTORIAL HepG2 Assay for human Nuclear Factor Kappa B (NF-kB) (AID 2282991). The conditions noted are these: HepG2 Attagene cis-factorial NF-kB reporter mRNA; actives raise or lower the signal. In short, it runs like this: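 Endogenous transcription factor activity in HepG2 was captured via cis-regulated reporter constructs; after 24 h dosing, reporter mRNA was reverse-transcribed, amplified, fluorescently labelled and sized by capillary electrophoresis, with activity fitted bidirectionally relative to DMSO.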

A short description of experiment [4]: ATG_NRF2_ARE_CIS: Attagene CIS-FACTORIAL HepG2 Assay for human Nuclear Factor Erythroid 2 Related Factor 2 (NFR2) response to Antioxidant Response Elements (ARE) (AID 2282992).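 As to AC50: reporter mRNA level measured by RT-PCR and capillary electrophoresis fluorescence.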 Conditions: HepG2 Attagene ARE/NRF2 reporter, transcription factor activity; actives raise or lower the signal. In short, it runs like this:
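Endogenous transcription factor activity in human liver HepG2 cells is tracked via a cis-element-driven reporter within a multiplexed set. mRNA induction is read by RT-PCR and capillary electrophoresis after 24 h, with DMSO as baseline.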

Experiment [5] is described as follows: ATG_Oct_MLP_CIS: Attagene CIS-FACTORIAL HepG2 Assay for human Octamer-Binding Transcription Factor (Oct) (AID 2282993). Conditions: HepG2 Attagene cis-factorial Oct reporter, mRNA; actives raise or lower the signal. An outline of the steps: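 Read-out: reporter mRNA via RT-PCR plus capillary electrophoresis of 6-FAM-labelled fragments. Transiently transfected HepG2, 24 h exposure, endogenous TF activity on cis elements. Gain or loss of signal fitted relative to DMSO.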

In experiment [6] the target is human Peroxisome Proliferator-activated Receptor alpha (PPARa), PPARA (gene 5465) (UniProt Q07869). The experiment can be described thus: ATG_PPARa_TRANS: Attagene TRANS-FACTORIAL HepG2 Assay for human Peroxisome Proliferator-activated Receptor alpha (PPARa) (AID 2283001; active = hit-call score of the fitted dose curve at least 0.9, where 1 is the maximum;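 as to AC50: potency for gain of reporter signal over DMSO so agonist or activator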). An outline of the steps:
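HepG2, transient MRTU transfection, 24 h treatment. RT-PCR → FAM labelling → capillary electrophoresis. Fit vs DMSO, positive direction.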

Experiment [7] concerns the target Cellular tumor antigen p53 (Homo sapiens) (UniProt P04637). In words: ATG_p53_CIS: Attagene CIS-FACTORIAL HepG2 Assay for human p53 Transcription Factor (AID 2282994). Conditions: HepG2 p53 cis-element reporter, Attagene mRNA; actives raise or lower the signal. An outline of the steps: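 Steps: transfect HepG2 with multiplexed cis reporter constructs; dose chemicals 24 h; extract RNA, reverse-transcribe, PCR-amplify reporter sequences; FAM-label, HpaI-digest, resolve fragments by CE. Activity fitted both directions relative to DMSO.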

Experiment [8] in a line: BSK_3C_TissueFactor: BioMAP Diversity Plus: 3C Assay for Tissue Factor Biomarker Activity (AID 2282997). The conditions noted are these: BioMAP 3C HUVEC, tissue factor biomarker readout; actives raise or lower the signal. An outline of the steps: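 HUVEC, 3C system, 24 h post-dose; Tissue Factor by ELISA; bidirectional fit vs DMSO baseline.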
A short description of experiment [9]: BSK_3C_uPAR: BioMAP Diversity Plus: 3C Assay for Urokinase-type plasminogen activator receptor (uPAR) Biomarker Activity (AID 2282998). Conditions: BioMAP 3C HUVEC, uPAR biomarker ELISA; actives raise or lower the signal. An outline of the steps:
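HUVEC primary cells; 24 h post-dose; uPAR by ELISA; gain or loss of signal fitted bidirectionally vs DMSO baseline.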

Experiment [10] in a line: BSK_4H_Eotaxin3: BioMAP Diversity Plus: 4H Assay for Eotaxin 3 Biomarker Activity (AID 2283000).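 As to outcome: CCL26 protein level quantified by ELISA in parallel with SRB cytotoxicity check.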 Conditions: primary human endothelial cells (HUVEC); actives raise or lower the signal. An outline of the steps: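 Readout is Eotaxin-3 (CCL26) level by ELISA in primary human umbilical vein endothelial cells harvested 24 h after chemical exposure; activity fitted in both directions against DMSO control.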

Structures are written as SMILES. Inconclusive results are not listed. The source holds several records for some structures; these can differ, active in one and inactive in another. Active and inactive are the calls of the source. The calls were made as follows, unless noted: active = hit-call score of the fitted dose curve at least 0.9, where 1 is the maximum; inactive = score below 0.9.

Chain of Cellular tumor antigen p53 (Homo sapiens) (P04637 whole entry, looked up, the tested form may be a part): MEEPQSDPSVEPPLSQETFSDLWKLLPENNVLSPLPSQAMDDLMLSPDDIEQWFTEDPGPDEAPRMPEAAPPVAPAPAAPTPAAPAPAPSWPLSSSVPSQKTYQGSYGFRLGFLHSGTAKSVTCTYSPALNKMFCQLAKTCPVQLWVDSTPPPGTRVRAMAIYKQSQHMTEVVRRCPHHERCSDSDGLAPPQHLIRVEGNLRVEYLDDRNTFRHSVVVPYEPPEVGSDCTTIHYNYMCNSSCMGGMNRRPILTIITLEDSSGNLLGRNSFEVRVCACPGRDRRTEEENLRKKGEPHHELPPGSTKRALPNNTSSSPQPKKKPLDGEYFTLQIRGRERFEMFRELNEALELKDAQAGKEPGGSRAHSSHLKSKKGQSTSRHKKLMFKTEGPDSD
Chain of Myc proto-oncogene protein (Homo sapiens) (P01106 whole entry, looked up, the tested form may be a part): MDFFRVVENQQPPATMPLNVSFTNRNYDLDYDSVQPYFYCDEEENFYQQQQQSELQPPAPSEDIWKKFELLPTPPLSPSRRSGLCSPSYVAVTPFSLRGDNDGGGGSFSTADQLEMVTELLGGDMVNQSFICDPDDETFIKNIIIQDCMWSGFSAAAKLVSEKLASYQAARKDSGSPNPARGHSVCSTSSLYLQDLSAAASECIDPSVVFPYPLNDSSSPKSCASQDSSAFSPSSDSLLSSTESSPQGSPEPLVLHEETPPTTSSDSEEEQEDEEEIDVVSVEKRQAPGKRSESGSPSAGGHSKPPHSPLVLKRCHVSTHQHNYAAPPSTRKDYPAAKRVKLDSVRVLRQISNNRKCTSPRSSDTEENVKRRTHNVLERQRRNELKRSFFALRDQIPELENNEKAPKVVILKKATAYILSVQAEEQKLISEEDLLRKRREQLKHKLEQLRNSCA
Chain of human Peroxisome Proliferator-activated Receptor alpha (PPARa), PPARA (gene 5465) (Q07869 whole entry, looked up): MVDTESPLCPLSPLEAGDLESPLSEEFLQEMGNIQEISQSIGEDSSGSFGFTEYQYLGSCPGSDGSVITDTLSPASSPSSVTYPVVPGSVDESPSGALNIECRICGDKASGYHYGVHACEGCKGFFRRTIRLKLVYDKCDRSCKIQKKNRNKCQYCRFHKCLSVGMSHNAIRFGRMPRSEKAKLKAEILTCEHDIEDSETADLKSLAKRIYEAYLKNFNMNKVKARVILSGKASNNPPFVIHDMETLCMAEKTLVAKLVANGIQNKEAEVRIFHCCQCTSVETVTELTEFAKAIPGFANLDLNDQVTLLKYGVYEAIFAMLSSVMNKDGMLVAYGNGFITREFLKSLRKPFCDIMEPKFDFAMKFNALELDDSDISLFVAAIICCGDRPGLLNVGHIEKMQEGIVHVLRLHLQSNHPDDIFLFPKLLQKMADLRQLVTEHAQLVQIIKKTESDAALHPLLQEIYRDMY

For `COC(=O)c1sccc1S(N)(=O)=O`, the compound was classed as inactive in experiment [1], in experiment [2], in [3], in experiment [4], in [5] and in [6].

With `CCCCCCCCCCCCCCCCCC#N`, the call in [1], in [2], in experiment [3], in experiment [4], in experiment [5] and in experiment [6] was inactive.

As to `CC(=O)OCC(=O)[C@@]12N=C(C)O[C@@H]1C[C@H]1[C@@H]3CCC4=CC(=O)C=C[C@]4(C)[C@H]3[C@@H](O)C[C@@]12C`, the compound was called inactive in experiment [1], in experiment [2], in experiment [3], in experiment [4] and in experiment [7].

Turning to `O=c1cc(-c2ccccc2)oc2ccccc12`, the result in experiment [1], in experiment [2] and in [6] was inactive. For the same compound, the half-maximal activity concentration (AC50) was 82.3 µM (active) in [3], 4.03 µM (active) in [4] and 52.4 µM (active) in experiment [5].

Regarding `CC(CC=O)CCCC(C)(C)O` (centres undefined), the compound was classed as inactive in [1], in experiment [2], in experiment [3], in experiment [4], in experiment [5] and in [6].

On to `O=[N+]([O-])C1(Br)COCOC1`, for which the call in experiment [1], in experiment [2], in [4], in experiment [5] and in [6] was inactive. In addition, in experiment [3], the AC50 was 51.7 µM (active).

In the case of `[Cl][Nd]([Cl])[Cl]`, the result in [1], in experiment [2], in experiment [3], in experiment [4], in [5] and in experiment [6] was inactive.

For the compound `O=c1c2ccccc2oc2ccccc12`, the compound was called inactive in experiment [1], in [2], in experiment [3], in [5], in experiment [9] and in experiment [10]. In experiment [6], the call was inactive. Moreover, the AC50 in experiment [4] was 26.9 µM (active); in [8], 3.97 µM (active).

Take `CC(C)c1ccc2c(c1)CC[C@H]1[C@](C)(CN)CCC[C@]21C`: the call in experiment [1], in experiment [2], in [4] and in experiment [7] was inactive. Moreover, the figures for the AC50 in experiment [3] and in [6] were 5.84 µM (active) and 6.09 µM (active), respectively.

Regarding `COCCCOCCCOC`, the compound was called inactive in experiment [1], in experiment [2], in experiment [3], in experiment [4], in experiment [5] and in [6].

Regarding `CC(=O)CC(N)=O`, the compound was classed as inactive in [1], in [2], in experiment [3], in experiment [4], in [5] and in experiment [6].

For `CCCCCCCCCCC=CC#N`, the result in [1], in experiment [2], in experiment [3] and in [5] was inactive. In addition, the concentration at half-maximal activity (AC50) in experiment [4] was 114 µM (active); in experiment [6], 38 µM (active).

Turning to `FC(F)=C(F)OC(F)(F)C(F)(F)C(F)(F)F`, the outcome in [1], in experiment [2], in experiment [3], in experiment [4], in experiment [5] and in [7] was inactive. For the same compound, the result in experiment [6] was inactive.

Turning to `CC/C=C\CCOC(=O)CCCCC`, the result in experiment [1], in [2], in [3], in experiment [4], in experiment [5] and in experiment [7] was inactive. Besides, in experiment [6], the call was inactive.

In the case of `CC(C)CCCCCOC(=O)CCS`, the result in experiment [1], in experiment [2], in experiment [3], in experiment [4] and in [5] was inactive. For the same compound, the AC50 in [6] was 9.41 µM (active).

Consider `CCCCC(CC)COC(=O)c1ccccc1` (centres undefined), for which the outcome in [1], in [2], in [3], in experiment [4], in [5] and in experiment [6] was inactive.

With `Cc1cc(C)c(C)cc1C`, the call in experiment [1], in [2], in [3], in experiment [4] and in [7] was inactive.

Turning to `O=Nc1ccc(O)cc1`, the call in [1], in experiment [2], in experiment [3], in [4], in [5] and in experiment [8] was inactive. Also, the outcome in [9], in [10] and in [6] was inactive.

As for `CCc1ccc2c(c1)C(=O)c1ccccc1C2=O`, the result in [1], in experiment [2], in experiment [3], in experiment [5] and in experiment [6] was inactive. Further, in [4], the half-maximal activity concentration (AC50) is 14.5 µM (active).

As to `CCOc1nc(F)cc2nc(S(=O)(=O)Nc3c(Cl)cccc3C(=O)OC)nn12`, the compound was called inactive in experiment [1], in [2], in experiment [3], in experiment [7], in experiment [8] and in [9]. Moreover, the result in [10] and in experiment [6] was inactive. In addition, the AC50 in [4] is 27 µM (active).

Regarding `CCCCC(CC)COCC1CO1` (centres undefined), the outcome in experiment [1], in experiment [2], in experiment [3], in experiment [4], in experiment [5] and in experiment [8] was inactive. Further, the outcome in experiment [9] and in [10] was inactive. Further, the half-maximal activity concentration (AC50) in experiment [10] was 3.97 µM (active).

For the compound `N#CCc1ccc(Cl)cc1Cl`, the compound was classed as inactive in [1], in [2], in [3], in experiment [4], in experiment [5] and in experiment [7]. The call in experiment [6] was inactive.

As to `CCC(C)C=O` (centres undefined), the outcome in experiment [1], in experiment [2], in experiment [3], in experiment [4], in experiment [5] and in experiment [7] was inactive. Moreover, the call in experiment [6] was inactive.

Turning to `CC(=O)c1ccc[nH]1`, the call in experiment [1], in [2], in [3], in experiment [4], in [5] and in [7] was inactive. Besides, in experiment [6], the result was inactive.

Take `C[Si](C)(CCCN)O[Si](C)(C)CCCN`: the compound was called inactive in experiment [1], in [2], in [3], in [4] and in experiment [7].

Turning to `COCC(C)N` (centres undefined), the outcome in [1], in experiment [2], in experiment [3], in [4], in experiment [5] and in [6] was inactive.

Turning to `O=C(O)CC(C(=O)O)C(CC(=O)O)C(=O)O` (centres undefined), the compound was classed as inactive in experiment [1], in [2], in experiment [3], in experiment [4], in experiment [7] and in experiment [6].

With `CCCCCCC1(C)CCC(=O)O1` (centres undefined), the call in [1], in experiment [2], in experiment [3], in experiment [4], in experiment [5] and in experiment [7] was inactive. Further, the compound was classed as inactive in experiment [6].

As for `O=C(O)CCCC[C@@H]1SC[C@@H]2NC(=O)N[C@@H]21`, the compound was called inactive in experiment [1], in [2], in experiment [3], in experiment [4], in [5] and in experiment [6].
